The values below come from ChEMBL document CHEMBL1961873, “Compounds: GSK PKIS; Assays: Nanosyn kinase panel” (2012).

The structures appear in SMILES notation.

Test [1] concerns the target T1, Ephrin type-B receptor 2 (Homo sapiens) (UniProt P29323).
T1 sequence (whole entry): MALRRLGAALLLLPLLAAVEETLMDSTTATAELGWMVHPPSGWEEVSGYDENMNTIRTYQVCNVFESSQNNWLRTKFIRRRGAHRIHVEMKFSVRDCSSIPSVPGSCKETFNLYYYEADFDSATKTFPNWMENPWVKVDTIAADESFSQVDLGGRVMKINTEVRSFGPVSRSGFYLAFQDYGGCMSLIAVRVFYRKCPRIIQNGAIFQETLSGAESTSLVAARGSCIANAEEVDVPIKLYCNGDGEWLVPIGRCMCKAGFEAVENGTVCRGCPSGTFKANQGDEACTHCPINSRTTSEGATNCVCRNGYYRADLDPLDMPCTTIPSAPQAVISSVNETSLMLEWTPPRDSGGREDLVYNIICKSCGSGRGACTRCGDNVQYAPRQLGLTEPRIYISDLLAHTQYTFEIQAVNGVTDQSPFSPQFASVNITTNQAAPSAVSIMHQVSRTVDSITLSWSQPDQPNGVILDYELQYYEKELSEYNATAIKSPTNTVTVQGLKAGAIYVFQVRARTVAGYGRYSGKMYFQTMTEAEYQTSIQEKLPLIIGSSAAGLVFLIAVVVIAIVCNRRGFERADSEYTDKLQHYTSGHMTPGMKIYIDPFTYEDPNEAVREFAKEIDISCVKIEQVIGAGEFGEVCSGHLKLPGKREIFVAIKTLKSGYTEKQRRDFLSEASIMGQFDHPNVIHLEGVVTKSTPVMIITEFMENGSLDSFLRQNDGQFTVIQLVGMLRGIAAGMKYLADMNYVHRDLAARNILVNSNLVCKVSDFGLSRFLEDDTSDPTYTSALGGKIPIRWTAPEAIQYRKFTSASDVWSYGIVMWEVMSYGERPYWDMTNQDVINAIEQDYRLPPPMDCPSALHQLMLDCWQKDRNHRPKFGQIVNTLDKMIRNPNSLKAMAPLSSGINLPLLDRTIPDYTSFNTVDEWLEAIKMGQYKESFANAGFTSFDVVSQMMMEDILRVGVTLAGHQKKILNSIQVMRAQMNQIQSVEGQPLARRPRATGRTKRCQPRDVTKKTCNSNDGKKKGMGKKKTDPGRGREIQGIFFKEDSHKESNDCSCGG
Particulars: at 1 µM.

Test [2] has as its target T2, Ephrin type-B receptor 3 (Homo sapiens) (UniProt P54753).
T2 sequence (whole entry): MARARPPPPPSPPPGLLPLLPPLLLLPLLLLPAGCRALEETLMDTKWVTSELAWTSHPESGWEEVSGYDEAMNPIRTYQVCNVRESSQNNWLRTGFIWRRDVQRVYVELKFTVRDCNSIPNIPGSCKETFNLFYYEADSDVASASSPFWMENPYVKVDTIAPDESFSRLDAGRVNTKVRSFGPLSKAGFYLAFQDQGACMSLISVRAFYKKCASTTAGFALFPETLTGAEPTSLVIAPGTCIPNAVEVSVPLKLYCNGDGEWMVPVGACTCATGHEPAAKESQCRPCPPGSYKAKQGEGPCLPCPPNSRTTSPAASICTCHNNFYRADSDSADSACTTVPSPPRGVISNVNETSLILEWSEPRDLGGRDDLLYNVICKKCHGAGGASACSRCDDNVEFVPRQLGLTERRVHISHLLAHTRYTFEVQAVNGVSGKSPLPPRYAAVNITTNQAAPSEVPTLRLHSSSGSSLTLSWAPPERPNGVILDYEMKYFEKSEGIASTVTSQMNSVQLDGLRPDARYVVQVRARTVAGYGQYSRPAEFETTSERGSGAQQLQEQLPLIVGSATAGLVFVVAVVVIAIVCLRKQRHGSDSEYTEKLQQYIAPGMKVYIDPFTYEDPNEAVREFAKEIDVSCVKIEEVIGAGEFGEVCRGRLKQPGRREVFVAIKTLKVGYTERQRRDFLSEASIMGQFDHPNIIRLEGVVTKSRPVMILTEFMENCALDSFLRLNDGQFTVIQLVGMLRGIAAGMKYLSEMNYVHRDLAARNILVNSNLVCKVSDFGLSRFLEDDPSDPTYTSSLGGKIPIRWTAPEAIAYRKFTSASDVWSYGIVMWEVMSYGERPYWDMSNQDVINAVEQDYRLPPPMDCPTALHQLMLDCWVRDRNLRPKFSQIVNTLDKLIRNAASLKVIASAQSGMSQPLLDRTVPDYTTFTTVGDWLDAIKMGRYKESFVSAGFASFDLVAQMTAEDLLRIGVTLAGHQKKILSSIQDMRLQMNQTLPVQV
Particulars: at 0.1 µM.

Test [3] concerns the target T2, Ephrin type-B receptor 3 (Homo sapiens). The note with it: at 1 µM.
The target of test [4] is T3, Ephrin type-B receptor 4 (Homo sapiens) (UniProt P54760).
T3 sequence (whole entry): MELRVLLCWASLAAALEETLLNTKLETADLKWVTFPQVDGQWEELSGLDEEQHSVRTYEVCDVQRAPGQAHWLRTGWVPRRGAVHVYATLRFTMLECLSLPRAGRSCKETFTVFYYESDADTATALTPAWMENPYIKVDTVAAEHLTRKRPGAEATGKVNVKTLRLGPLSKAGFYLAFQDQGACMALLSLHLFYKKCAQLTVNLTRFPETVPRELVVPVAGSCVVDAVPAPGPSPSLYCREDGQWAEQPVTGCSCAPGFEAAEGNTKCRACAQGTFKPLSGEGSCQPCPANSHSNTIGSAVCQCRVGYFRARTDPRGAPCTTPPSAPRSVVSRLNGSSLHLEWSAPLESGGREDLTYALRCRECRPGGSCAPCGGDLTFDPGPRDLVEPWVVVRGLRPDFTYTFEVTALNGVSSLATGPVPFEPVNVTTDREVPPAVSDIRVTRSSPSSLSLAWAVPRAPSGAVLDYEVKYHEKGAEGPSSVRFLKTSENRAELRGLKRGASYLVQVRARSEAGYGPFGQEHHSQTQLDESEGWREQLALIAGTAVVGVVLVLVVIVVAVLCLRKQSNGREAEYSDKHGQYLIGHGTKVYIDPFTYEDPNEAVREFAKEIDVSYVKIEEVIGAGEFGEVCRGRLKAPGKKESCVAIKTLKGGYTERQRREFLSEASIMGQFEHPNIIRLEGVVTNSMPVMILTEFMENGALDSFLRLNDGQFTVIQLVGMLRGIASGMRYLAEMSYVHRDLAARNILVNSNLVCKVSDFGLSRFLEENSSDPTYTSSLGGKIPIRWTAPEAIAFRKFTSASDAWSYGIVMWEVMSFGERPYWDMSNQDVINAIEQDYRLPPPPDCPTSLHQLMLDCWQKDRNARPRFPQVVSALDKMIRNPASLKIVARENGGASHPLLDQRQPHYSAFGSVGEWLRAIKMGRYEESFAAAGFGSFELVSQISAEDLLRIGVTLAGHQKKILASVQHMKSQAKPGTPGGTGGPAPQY
Particulars: at 0.1 µM.

For test [5], the target named is T3, Ephrin type-B receptor 4 (Homo sapiens). Particulars: at 1 µM.
In test [6] the target is Receptor tyrosine-protein kinase erbB-2 (Homo sapiens) (UniProt P04626). Particulars: at 0.1 µM.
For test [7] the target is unchanged. The note with it: at 1 µM.
The target in test [8] is Receptor tyrosine-protein kinase erbB-4 (Homo sapiens) (UniProt Q15303). Particulars: at 0.1 µM.
The target is the same in test [9]. The note with it: at 1 µM.
Test [10] concerns the target Tyrosine-protein kinase Fer (Homo sapiens) (UniProt P16591). Particulars: at 0.1 µM.
Test [11] shares this target. Particulars: at 1 µM.
Test [12] deals with Tyrosine-protein kinase Fes/Fps (Homo sapiens) (UniProt P07332). Particulars: at 0.1 µM.
For test [13] the target is unchanged. The note with it: at 1 µM.
The target in test [14] is Fibroblast growth factor receptor 1 (Homo sapiens) (UniProt P11362). Particulars: at 0.1 µM.
Test [15] shares this target. The note with it: at 1 µM.
Test [16] deals with Fibroblast growth factor receptor 2 (Homo sapiens) (UniProt P21802). Particulars: at 0.1 µM.
The target is the same in test [17]. Particulars: at 1 µM.
For test [18], the target named is Fibroblast growth factor receptor 3 (Homo sapiens) (UniProt P22607). Particulars: at 0.1 µM.
The target is the same in test [19]. The note with it: at 1 µM.
Test [20] concerns the target Fibroblast growth factor receptor 4 (Homo sapiens) (UniProt P22455). Particulars: at 0.1 µM.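 Note: values are mean percent inhibition of FGFR4.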

Sequence of Fibroblast growth factor receptor 1 (Homo sapiens) (P11362 22-822 limits assumed): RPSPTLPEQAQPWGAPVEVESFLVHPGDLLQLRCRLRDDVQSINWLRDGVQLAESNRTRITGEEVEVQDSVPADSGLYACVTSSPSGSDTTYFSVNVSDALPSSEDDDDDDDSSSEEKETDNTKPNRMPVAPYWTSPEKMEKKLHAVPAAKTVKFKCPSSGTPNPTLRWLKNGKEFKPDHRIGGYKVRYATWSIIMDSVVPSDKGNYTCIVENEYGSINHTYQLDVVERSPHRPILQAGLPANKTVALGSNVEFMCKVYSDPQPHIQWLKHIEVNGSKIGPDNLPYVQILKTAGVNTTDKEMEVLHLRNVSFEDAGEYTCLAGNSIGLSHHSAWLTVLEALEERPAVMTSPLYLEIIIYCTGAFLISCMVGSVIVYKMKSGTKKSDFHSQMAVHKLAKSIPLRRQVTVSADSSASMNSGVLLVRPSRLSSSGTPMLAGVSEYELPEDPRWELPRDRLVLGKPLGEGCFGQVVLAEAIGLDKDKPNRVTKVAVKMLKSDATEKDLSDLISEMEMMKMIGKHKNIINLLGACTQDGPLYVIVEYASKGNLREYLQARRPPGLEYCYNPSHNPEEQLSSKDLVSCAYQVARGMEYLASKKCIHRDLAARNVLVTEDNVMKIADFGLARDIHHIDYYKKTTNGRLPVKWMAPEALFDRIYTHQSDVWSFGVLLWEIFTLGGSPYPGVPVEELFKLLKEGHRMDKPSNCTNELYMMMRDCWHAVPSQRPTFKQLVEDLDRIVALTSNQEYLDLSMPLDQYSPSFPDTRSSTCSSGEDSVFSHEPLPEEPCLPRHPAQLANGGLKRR
Sequence of Fibroblast growth factor receptor 4 (Homo sapiens) (P22455 22-802 limits assumed): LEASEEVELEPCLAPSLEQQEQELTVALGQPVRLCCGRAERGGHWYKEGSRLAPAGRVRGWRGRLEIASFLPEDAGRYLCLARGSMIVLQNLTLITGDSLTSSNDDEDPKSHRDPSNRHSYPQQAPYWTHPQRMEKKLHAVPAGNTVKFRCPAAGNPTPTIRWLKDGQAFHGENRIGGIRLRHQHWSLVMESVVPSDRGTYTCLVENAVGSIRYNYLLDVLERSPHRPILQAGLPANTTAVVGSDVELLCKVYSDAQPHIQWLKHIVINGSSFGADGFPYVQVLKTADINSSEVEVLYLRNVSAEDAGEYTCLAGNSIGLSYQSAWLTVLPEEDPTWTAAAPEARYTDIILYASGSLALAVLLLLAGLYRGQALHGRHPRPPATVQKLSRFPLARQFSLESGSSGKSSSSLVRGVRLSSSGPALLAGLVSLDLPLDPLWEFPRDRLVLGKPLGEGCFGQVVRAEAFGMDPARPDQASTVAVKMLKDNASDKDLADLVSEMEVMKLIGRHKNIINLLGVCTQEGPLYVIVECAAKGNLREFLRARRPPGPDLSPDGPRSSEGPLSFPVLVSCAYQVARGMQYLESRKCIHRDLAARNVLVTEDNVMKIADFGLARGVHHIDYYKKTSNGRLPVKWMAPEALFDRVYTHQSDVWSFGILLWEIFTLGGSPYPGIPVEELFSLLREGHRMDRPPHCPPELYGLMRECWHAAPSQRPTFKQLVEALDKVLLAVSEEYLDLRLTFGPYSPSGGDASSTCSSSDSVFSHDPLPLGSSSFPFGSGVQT
Sequence of Receptor tyrosine-protein kinase erbB-2 (Homo sapiens) (P04626 whole entry): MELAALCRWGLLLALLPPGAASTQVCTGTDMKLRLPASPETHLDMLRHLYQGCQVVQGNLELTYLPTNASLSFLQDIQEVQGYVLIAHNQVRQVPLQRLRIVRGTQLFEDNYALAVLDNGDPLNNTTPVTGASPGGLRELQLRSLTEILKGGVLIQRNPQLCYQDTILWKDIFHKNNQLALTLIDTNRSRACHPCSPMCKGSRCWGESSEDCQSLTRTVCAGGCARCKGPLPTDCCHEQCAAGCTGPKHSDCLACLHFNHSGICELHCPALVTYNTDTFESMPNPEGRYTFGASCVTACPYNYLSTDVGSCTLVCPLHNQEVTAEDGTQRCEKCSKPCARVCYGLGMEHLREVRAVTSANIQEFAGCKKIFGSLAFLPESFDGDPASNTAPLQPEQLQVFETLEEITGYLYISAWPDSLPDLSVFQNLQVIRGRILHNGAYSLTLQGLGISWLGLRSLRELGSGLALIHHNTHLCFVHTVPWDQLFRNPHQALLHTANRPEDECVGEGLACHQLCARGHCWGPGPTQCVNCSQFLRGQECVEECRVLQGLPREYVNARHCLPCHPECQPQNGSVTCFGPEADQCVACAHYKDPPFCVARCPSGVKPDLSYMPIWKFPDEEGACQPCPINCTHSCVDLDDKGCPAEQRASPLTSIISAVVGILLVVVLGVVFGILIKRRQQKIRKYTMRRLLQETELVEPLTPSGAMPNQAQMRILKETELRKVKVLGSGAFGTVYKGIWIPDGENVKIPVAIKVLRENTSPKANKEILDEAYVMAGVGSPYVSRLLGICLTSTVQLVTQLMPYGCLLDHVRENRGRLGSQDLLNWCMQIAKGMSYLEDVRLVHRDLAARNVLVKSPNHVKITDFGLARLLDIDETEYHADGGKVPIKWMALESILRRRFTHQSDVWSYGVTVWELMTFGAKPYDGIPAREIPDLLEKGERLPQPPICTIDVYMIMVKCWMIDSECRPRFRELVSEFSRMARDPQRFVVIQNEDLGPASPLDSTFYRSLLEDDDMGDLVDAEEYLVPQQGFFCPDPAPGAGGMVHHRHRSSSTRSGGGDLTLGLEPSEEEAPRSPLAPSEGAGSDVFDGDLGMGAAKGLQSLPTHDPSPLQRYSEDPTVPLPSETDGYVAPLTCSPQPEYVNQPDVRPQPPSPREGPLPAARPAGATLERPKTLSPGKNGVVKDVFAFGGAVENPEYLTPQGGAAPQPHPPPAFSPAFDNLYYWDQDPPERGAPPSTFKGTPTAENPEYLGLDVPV
Sequence of Fibroblast growth factor receptor 2 (Homo sapiens) (P21802 22-821 limits assumed): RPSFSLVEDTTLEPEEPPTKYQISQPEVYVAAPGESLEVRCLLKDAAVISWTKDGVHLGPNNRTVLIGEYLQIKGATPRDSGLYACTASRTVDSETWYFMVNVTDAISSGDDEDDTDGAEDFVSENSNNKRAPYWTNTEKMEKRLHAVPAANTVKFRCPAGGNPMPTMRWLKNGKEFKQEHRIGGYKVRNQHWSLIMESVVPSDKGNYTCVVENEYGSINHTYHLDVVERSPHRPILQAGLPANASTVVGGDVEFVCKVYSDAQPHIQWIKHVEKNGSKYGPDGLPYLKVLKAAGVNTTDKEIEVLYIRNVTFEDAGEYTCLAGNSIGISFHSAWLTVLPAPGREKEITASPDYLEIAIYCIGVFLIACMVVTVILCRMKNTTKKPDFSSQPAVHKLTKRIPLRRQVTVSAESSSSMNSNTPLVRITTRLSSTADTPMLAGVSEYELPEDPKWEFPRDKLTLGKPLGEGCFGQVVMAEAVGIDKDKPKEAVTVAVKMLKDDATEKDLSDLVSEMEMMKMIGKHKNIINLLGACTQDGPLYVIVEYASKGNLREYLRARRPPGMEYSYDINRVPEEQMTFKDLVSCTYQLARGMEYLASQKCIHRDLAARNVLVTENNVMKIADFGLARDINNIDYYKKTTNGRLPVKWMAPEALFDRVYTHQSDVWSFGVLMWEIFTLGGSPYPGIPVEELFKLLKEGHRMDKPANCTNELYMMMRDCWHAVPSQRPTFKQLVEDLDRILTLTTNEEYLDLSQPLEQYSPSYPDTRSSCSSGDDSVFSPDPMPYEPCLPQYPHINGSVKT
Sequence of Tyrosine-protein kinase Fes/Fps (Homo sapiens) (P07332 whole entry): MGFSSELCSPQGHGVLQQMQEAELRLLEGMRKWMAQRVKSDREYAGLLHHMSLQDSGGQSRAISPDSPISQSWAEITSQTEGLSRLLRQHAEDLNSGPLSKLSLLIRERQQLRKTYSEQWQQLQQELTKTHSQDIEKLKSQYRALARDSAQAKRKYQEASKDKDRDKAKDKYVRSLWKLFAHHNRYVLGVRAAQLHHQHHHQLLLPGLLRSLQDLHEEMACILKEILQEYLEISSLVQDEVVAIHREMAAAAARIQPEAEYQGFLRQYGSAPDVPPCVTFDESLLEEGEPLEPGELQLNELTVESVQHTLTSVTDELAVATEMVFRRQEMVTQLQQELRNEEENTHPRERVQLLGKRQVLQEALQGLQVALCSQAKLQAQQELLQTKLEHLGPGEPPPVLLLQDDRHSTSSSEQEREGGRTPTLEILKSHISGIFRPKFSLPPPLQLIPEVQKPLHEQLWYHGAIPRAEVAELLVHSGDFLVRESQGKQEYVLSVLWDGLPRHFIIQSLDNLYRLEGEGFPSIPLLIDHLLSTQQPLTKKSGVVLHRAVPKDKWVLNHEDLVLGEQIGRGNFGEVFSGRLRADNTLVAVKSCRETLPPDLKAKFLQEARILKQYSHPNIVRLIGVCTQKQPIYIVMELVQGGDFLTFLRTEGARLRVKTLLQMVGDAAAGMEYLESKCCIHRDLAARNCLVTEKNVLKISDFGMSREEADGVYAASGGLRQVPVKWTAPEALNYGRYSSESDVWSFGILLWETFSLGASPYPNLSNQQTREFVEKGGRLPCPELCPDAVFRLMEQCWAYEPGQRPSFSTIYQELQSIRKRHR

Consider `NC(=O)c1ccc(Oc2nccc(-c3c(-c4ccc(F)cc4)ncn3C3CCNCC3)n2)cc1`, for which the inhibition – broadly, the change of the read-out against control, counted positive when it falls – in test [1] amounted to 4.72%; in test [2] it was 4.03%; in test [3], 3.75%; in [4] it was 3.7%; in test [5], 3.09%; in test [6], 3.73%. Also, the inhibition came to 3.35% in test [7]; 5.71% in test [8]; 8.73% in [9]; 7.08% in test [10]; 10.6% in test [11]; 4.82% in test [12]. Further, the inhibition came out at 4.5% in test [13]; 5.23% in [14]; 8.19% in test [15]; 11.3% in test [16]; 8.04% in [17]; 11% in test [18]. Besides, the inhibition is 6.64% in test [19] and 5.18% in test [20].
Take `COc1cc2ncn(-c3cc(OCc4cccs4)c(C(N)=O)s3)c2cc1OC`: the inhibition in [1] was 20.8%; in [2], -3.17%; in test [3], -3.49%; in test [4], -2.89%; in test [5] it was -2.46%; in test [6], 5.9%. Also, the inhibition in test [7] stood at 12.5%; in test [8], 1.73%; in test [9], 6.6%; in test [10], 5.05%; in [11], 12.9%; in [12] it was 1.87%. Moreover, the inhibition in test [13] is 1.21%; in [14] it was -3.02%; in test [15], 7.33%; in test [16], 1.75%; in test [17] it was 15.3%; in test [18] it was 1.72%. Also, the inhibition is 12.4% in [19] and -0.52% in [20].
Consider `O=C(Nc1n[nH]c2nc(-c3ccco3)ccc12)C1CC1`, for which the inhibition is 12.7% in test [1]; 3.53% in test [2]; 2.4% in test [3]; 0.45% in [4]; 4.02% in [5]; 0.39% in [6]. Besides, the inhibition in [7] came out at 0.71%; in test [8], 2.93%; in [9], 2%; in [10], 0.52%; in test [11], 2.89%; in test [12], 1.02%. Also, the inhibition in [13] is 1.51%; in test [14], 2.13%; in test [15], 2.39%; in [16], -0.33%; in test [17] it was 5.26%; in test [18] it was 1.13%. Further, the inhibition in test [19] stood at 3.83%; in test [20], 2.11%.
With `CCN(CC)Cc1ccc(Nc2nccc(-c3cnn4ncccc34)n2)cc1`, the inhibition in test [1] is 27.2%; in test [2] it was -0.97%; in test [3] it was 0.55%; in test [4], 1.62%; in [5] it was 8.4%; in test [6], 3.58%. Also, the inhibition in test [7] is 3.96%; in [8], 1.52%; in test [9] it was 5.17%; in [10] it was 3.88%; in [11] it was 15.5%; in test [12], 5.99%. Further, the inhibition in [13] came out at 28%; in test [14] it was 1.77%; in test [15] it was 11.6%; in test [16] it was 4.18%; in test [17], 8.8%; in test [18], 2.66%. The figures for the inhibition in test [19] and in [20] were 5.35% and -1.71%, respectively.
In the case of `COc1cc(N2CCN(C(C)C)CC2)ccc1Nc1nc(Nc2ccc(F)cc2C(=O)NC[C@@H](O)CO)c2cc[nH]c2n1`, the inhibition in test [1] was 6.9%; in test [2] it was 0.85%; in test [3] it was -0.23%; in [4] it was -2.73%; in [5], -3.91%; in test [6] it was 3.24%. Besides, the inhibition in test [7] was determined as 10.5%; in [8], 9.31%; in test [9], 15.7%; in test [10] it was 17.7%; in [11], 60.2%; in test [12] it was 4.45%. Further, the inhibition is 20.1% in test [13]; -0.71% in test [14]; 5.9% in test [15]; 1.11% in test [16]; 1.86% in test [17]; 1.06% in test [18]. In addition, the figures for the inhibition in [19] and in test [20] were 3.63% and -2.86%, respectively.
As to `Fc1ccc(-c2ncn(C3CCNCC3)c2-c2ccnc(Oc3ccc(Oc4ccccc4)cc3)n2)cc1`, the inhibition was found to be 7.3% in test [1]; 4.75% in test [2]; 2.76% in test [3]; 2.74% in [4]; 2.19% in test [5]; 3.95% in test [6]. Besides, the inhibition in test [7] was determined as 2.11%; in test [8] it was 6.47%; in test [9], 9.01%; in test [10] it was 1.51%; in [11] it was 5.54%; in test [12] it was 3.48%. Also, the inhibition in test [13] came to 4.42%; in [14], 6.98%; in test [15] it was 2.81%; in test [16], 6.96%; in [17], 5.56%; in test [18] it was 7.61%. For the same compound, the results for the inhibition in test [19] and in test [20] were 5.27% and -7.37%, respectively.
As for `NS(=O)(=O)c1ccc(N/N=C2\C(=O)Nc3ccc(C(=O)NCCCn4ccnc4)cc32)cc1`, the inhibition in test [1] came to 13.3%; in [2], 5.75%; in [3], 4.37%; in test [4] it was 1.61%; in test [5], 5.27%; in test [6] it was 4.39%. The inhibition is 5.69% in test [7]; 8.45% in [8]; 14.6% in test [9]; 2.9% in [12]; 3.18% in test [13]; 1.31% in [14]. Also, the inhibition in [15] was 4.32%; in test [16], 3.11%; in test [17], 8.85%; in [18] it was 4.75%; in test [19], 5.37%; in test [20], -9.93%.
